A short description of experiment [1]: rapamycin-like changes in RPL19A-GFP expression – cell-based, S. cerevisiae, multiplex flow cytometry, primary screen (AID 1862; in the data active = percent of DMSO control GFP below about 86%;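 also: lower values mimic rapamycin by blocking the RPL19A rise seen in DMSO cells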). The note with it: S. cerevisiae RPL19A-GFP strain, flow cytometry fluorescence, 3 h; at 10 µM; stronger effect = lower value.
The nature of experiment [2]: TOR pathway GLN3 branch reporter MEP2-GFP changes – S. cerevisiae, multiplex flow cytometry, primary screen (AID 1867;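 active = GFP response, as percent of the DMSO control, above the screen-wide mean plus 3 SD, about 139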;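 also: median GFP channel fluorescence of barcode-gated MEP2-GFP cells measured by flow cytometry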). The note with it: S. cerevisiae MEP2-GFP strain, 3 h, at 10 µM, stronger effect = higher value, 100% means same as DMSO wells.
A short description of experiment [3]: TOR pathway RTG branch CIT2 reporter changes – S. cerevisiae, GFP fusion, multiplex flow cytometry, primary screen (AID 1870;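 active = percent response above a set limit, the screen-wide mean plus 3 SD, cut at about 130% in these data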;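 also: barcoded CIT2-GFP strain pooled with four other GFP strains with rapamycin as positive control; median GFP fluorescence per well over plate mean of DMSO wells so 100% = DMSO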). The settings on record: S. cerevisiae CIT2-GFP expression, 3 h, at 10 µM, stronger effect = higher value.
The nature of experiment [4]: TOR pathway LAP4-GFP level changes – S. cerevisiae, multiplex flow cytometry, primary screen (AID 1873). The settings on record: S. cerevisiae LAP4-GFP expression, 3 h, at 10 µM, stronger effect = higher value.
Experiment [5] is described as follows: yeast AGP1-GFP level changes, GLN3 branch – cell-based, multiplex flow cytometry, S. cerevisiae, primary screen (AID 1887;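 active = GFP signal above the screen-wide mean plus 3 SD, that is over about 124.5% of the solvent control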;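 also: AGP1-GFP fusion strain of S. cerevisiae within a five-strain barcoded multiplex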). The settings on record: 3 h, at 10 µM, stronger effect = higher value.
Experiment [6] in a line: reduced mouse 2C T cell binding to pMHC/ICAM-1 vesicles – MLPCN validation set, flow cytometry, LFA-1/ICAM-1 modulator project, pilot screen (AID 2523;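 active = response below a set limit, under 55% cells CD8-positive and vesicle-bound, and CD8 cells' 90th-percentile brightness under 279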;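 as to vesicle binding response: mean PE anti-B7-1 fluorescence of CD8+ cells relative to row control; 100% = QL9-loaded vesicles with DMSO vehicle in the same plate row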). The settings on record: 2C mouse CD8+ T cells, at 7 µM, stronger effect = lower value; double positive events: measured here: CD8+/vesicle+ event percentage.
Experiment [7] has as its target Integrin beta-1 (Homo sapiens) + Integrin alpha-4 (Homo sapiens) (UniProt P13612+P05556). Description: alpha4beta1 integrin LIBS antibody binding reduction – U937 cells, HUTS-21 mAb, flow cytometry, validation set, VLA-4 allosteric modulator project, pilot screen (AID 2674;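 active = inhibition above 50%, about 3 SD of the validation set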;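 also: antibody binding induced by the VLA-4 ligand LDV present at three times its Kd; 0% = LDV ligand with antibody and no compound and 100% = antibody without LDV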). The settings on record: HUTS-21 LIBS mAb binding, at 6.7 µM, stronger effect = higher value, binding induced by LDV ligand.

Experiment [8] is described as follows: calorie-restriction mimetic ROS inhibitors, yeast – validation compound set, pilot screen (AID 2706;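 active = superoxide response below 65% of plate, a cut near 3 SD across the whole screen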;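 also: yeast exposed to compound for one week at 30 degrees C before staining; 100% = mean of all compound wells on the same plate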). The settings on record: S. cerevisiae aging, superoxide DHE fluorescence; at 10 µM, stronger effect = lower value.
The target in experiment [9] is Beta-adrenergic receptor kinase 1 (Homo sapiens) (UniProt P25098). Description: GRK2 binders displacing RNA aptamer, biochemical, validation, human GRK2, bead flow cytometry (AID 488806;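 active = aptamer binding inhibition above 30%, about 3 SD of noise from non-fluorescent compounds; inactive = inhibition at or below 30%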). The note with it: bead-bound GRK2, FAM-aptamer displacement, at 10 µM, stronger effect = higher value.
Beta-adrenergic receptor kinase 1 (Homo sapiens), sequence (P25098 whole entry, looked up): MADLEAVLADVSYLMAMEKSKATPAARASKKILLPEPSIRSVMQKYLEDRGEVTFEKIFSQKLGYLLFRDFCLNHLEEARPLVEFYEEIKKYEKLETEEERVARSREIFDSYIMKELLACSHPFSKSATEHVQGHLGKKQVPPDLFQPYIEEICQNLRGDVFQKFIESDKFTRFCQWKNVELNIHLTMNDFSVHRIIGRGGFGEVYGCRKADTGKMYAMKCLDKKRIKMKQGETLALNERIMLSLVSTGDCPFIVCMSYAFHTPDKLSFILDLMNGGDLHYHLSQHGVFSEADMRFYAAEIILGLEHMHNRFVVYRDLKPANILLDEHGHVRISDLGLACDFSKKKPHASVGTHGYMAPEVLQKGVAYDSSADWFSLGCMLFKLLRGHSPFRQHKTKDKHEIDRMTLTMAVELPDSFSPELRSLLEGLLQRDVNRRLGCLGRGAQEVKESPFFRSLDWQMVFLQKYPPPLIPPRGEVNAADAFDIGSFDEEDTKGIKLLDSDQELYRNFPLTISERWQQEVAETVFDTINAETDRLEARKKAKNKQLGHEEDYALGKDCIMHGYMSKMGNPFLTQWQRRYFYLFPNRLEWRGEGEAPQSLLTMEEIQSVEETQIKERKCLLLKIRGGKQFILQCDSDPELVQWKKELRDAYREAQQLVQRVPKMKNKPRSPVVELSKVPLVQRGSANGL
Experiment [10] addresses AP-2 complex subunit beta (Homo sapiens) (UniProt P63010). Description: beta-arrestin/AP2 interaction blockers – biochemical, validation set, GST-AP2 beads, flow cytometry, pilot screen (AID 504541;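 active = inhibition above 54%, about 3 SD of non-fluorescent compounds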;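 also: AP2 carries R879A mutation and is captured from E. coli lysate; bead-bound FITC arrestin peptide fluorescence measuring arrestin peptide binding to AP2; 0% = DMSO wells and 100% = excess unlabeled arrestin peptide control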). The note with it: FITC arrestin peptide, at 10 µM, stronger effect = higher value, AP2 beta2 appendage fragment, R879A mutant.
Experiment [11] is described as follows: cytosolic pH regulators acting via V-ATPase – S. cerevisiae, pHLuorin, HTS validation (AID 504600; in the data active = response above about 15%;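 also: plate controls were DMSO for no effect and reference compound for full effect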). The note with it: V-ATPase proton transport, at 10 µM, stronger effect = higher value.
Experiment [12] concerns anti-desmoglein-3 scFv antibody binding to human DSG3. Description: blockers of pathogenic pemphigus antibody–desmoglein-3 binding – biochemical, validation compound set, bead-based, flow cytometry, pilot screen (AID 588368;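 active = binding below the plate cutoff, the plate median minus 3 SD, with a reading above zero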;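 also: signal is the median channel fluorescence of bead-bound GFP antibody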). The note with it: Protein G beads, DSG3-Fc, scFv-GFP binding, at 10 µM, stronger effect = lower value.
Experiment [13] is described as follows: Nile Red efflux blockade in pump-expressing yeast – validation compound set, multiplex, phenotypic, pilot screen (AID 588506;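 active = efflux inhibition above 0.42, the validation set average plus 4 SD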;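 also: Nile Red retained in cells so higher fluorescence means more efflux inhibition; 0 = negative control wells and 1 = enniatin B 25 µM full block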). The settings on record: S. cerevisiae pump-expressing triplex, Nile Red efflux flow cytometry; at 10 µM; stronger effect = higher value; the pumps come from Candida albicans.
Experiment [14] addresses ATP-binding cassette sub-family B member 6 (Homo sapiens) (UniProt Q9NP58). Description: blockers of ABCB6-driven porphyrin uptake – K562-ABCB6 cells, flow cytometry, validation set, pilot screen (AID 588550;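 active = inhibition above the screen-wide mean plus 3 SD, about 51%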;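 also: 0% = DMSO wells and 100% = benzethonium chloride 70 µM positive control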). The settings on record: K562-ABCB6 porphyrin accumulation, 1 h, at 10 µM, stronger effect = higher value.
A short description of experiment [15]: AML differentiation inducers, ER-HoxA9 marrow cells – cell-based, GFP/MAC1 double positive, flow cytometry, validation set, primary screen (AID 588685;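 active = differentiation response of at least 50%, scaled between solvent and reference control, from cells with both markers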;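 also: compound exposure lasts four days before antibody staining and flow analysis; 0% = DMSO wells and 100% = 5 µM fulvestrant positive control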). The note with it: stronger effect = higher value, normalized: vehicle 0, fulvestrant 100.

Results filed as inconclusive are left out. The source made the active and inactive calls.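 The calls were made as follows, unless noted: active = GFP signal, as percent of the solvent control, above the screen mean plus 3 SD, about 149; inconclusive = no reading because the compound's own fluorescence upset strain identification; inactive = the rest.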

ATP-binding cassette sub-family B member 6 (Homo sapiens), sequence (Q9NP58 whole entry, looked up): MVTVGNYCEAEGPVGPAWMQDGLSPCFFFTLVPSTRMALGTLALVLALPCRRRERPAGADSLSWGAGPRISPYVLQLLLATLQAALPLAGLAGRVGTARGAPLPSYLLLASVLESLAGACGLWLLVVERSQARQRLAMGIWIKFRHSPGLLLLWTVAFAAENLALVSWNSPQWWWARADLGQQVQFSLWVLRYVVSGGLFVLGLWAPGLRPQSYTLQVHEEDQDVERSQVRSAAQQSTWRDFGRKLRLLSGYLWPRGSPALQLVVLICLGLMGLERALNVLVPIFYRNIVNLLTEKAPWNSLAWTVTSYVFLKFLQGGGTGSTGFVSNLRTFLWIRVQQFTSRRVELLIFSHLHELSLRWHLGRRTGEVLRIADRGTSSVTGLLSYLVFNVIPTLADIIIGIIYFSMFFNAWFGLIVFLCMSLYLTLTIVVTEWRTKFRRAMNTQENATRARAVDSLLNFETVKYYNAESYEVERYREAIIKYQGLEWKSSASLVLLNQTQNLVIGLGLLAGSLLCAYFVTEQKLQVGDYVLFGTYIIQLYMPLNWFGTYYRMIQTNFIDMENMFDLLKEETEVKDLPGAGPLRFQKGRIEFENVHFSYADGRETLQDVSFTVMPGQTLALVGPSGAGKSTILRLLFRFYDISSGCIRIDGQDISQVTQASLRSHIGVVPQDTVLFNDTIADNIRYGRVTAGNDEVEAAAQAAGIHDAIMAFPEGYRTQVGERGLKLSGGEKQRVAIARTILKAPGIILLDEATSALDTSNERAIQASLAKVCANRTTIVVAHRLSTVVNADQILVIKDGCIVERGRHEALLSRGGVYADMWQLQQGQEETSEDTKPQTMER
Integrin beta-1 (Homo sapiens) + Integrin alpha-4 (Homo sapiens), sequence (P05556 whole entry, looked up): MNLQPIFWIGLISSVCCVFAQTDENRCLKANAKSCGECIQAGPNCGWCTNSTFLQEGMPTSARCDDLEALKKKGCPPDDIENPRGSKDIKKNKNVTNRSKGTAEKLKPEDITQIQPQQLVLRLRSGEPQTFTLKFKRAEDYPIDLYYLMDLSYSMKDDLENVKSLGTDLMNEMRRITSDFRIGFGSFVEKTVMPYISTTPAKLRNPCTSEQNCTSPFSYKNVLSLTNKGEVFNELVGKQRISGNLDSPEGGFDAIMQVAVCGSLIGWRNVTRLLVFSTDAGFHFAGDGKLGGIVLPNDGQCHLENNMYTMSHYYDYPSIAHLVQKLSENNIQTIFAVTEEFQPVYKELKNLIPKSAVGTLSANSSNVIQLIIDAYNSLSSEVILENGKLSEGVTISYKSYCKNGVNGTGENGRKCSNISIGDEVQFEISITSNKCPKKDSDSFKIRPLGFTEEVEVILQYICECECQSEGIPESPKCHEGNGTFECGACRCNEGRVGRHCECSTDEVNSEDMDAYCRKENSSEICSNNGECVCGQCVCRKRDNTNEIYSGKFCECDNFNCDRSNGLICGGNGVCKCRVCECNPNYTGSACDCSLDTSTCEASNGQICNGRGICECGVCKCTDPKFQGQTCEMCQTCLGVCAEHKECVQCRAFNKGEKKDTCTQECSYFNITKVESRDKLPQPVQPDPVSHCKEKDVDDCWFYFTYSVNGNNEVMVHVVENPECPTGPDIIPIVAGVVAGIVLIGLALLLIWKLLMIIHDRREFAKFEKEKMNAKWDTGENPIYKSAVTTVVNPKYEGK
Integrin beta-1 (Homo sapiens) + Integrin alpha-4 (Homo sapiens), sequence (P13612 whole entry, looked up): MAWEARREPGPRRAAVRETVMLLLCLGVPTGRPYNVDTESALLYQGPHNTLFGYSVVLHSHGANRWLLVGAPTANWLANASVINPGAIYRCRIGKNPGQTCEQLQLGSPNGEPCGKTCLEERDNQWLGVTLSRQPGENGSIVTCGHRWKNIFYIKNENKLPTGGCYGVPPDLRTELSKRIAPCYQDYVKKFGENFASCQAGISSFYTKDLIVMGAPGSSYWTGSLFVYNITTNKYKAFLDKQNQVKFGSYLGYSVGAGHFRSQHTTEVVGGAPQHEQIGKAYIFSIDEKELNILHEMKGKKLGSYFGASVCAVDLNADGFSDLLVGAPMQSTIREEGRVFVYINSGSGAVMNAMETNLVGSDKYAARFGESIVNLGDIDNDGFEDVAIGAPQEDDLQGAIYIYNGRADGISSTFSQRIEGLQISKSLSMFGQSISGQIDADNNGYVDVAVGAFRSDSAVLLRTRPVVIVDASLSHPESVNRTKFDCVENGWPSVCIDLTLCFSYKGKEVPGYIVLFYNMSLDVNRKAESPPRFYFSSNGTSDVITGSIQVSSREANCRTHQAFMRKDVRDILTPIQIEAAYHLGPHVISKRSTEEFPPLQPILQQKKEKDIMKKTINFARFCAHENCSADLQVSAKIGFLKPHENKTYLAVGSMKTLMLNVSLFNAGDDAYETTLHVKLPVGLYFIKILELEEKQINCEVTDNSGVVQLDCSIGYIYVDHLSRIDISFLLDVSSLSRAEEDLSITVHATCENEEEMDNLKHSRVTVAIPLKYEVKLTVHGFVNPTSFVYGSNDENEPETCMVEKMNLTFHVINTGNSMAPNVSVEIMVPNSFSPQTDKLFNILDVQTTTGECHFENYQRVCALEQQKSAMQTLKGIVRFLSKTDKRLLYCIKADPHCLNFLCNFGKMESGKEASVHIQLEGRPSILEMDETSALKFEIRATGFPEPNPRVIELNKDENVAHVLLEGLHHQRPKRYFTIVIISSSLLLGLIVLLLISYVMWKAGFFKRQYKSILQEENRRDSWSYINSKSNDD
AP-2 complex subunit beta (Homo sapiens), sequence (P63010 whole entry, looked up, the tested form may be a part, one chain of several): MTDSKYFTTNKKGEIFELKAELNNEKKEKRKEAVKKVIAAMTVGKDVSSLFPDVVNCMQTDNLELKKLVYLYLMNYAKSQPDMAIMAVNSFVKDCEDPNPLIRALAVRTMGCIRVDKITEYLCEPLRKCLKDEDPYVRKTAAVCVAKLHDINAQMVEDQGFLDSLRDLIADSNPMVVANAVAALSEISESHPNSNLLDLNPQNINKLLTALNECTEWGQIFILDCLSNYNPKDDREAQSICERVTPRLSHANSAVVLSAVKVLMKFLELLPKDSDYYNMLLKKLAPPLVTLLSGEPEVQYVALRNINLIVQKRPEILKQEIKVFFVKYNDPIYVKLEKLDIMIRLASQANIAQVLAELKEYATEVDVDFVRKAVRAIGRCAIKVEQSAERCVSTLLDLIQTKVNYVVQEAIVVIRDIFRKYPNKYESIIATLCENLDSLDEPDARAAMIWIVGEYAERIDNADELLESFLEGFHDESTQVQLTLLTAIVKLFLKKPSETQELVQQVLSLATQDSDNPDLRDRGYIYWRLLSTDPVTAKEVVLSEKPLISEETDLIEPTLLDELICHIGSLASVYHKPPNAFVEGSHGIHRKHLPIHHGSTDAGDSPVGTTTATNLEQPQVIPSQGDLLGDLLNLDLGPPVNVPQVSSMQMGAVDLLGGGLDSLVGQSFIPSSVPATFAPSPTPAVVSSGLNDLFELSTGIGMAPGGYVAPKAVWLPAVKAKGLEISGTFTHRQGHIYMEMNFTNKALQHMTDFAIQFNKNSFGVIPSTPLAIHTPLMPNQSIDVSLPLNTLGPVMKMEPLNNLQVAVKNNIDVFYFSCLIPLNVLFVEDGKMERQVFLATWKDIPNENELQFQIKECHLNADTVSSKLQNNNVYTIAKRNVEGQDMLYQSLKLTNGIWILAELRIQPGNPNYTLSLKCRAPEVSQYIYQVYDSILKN

In the case of `CCOC(=O)C(=O)Nc1ccc(Oc2ccccc2)cc1`, the percent of DMSO control GFP in experiment [1] was 96.8% (inactive). The GFP response vs DMSO is 105% (inactive) in experiment [2] and 106% (inactive) in experiment [4]. Moreover, the percent response of DMSO control in [3] was 101% (inactive). For the same compound, in experiment [5], the GFP response, % of DMSO was 97.8% (inactive). This compound also displayed a double positive events in experiment [6] of 61.7%. The vesicle binding response in experiment [6] is 101% (inactive). Further, the inhibition in experiment [7] is 18.4% (inactive); in [10], 9.79% (inactive); in experiment [14], 4% (inactive). The superoxide response (% of plate) in experiment [8] is 101% (inactive). Moreover, in experiment [9], the aptamer binding inhibition is 3% (inactive). Also, in experiment [11], the response was 1.03% (inactive). Moreover, in experiment [12], the binding (% of control) is 105% (inactive). For the same compound, the efflux inhibition (fraction of control) in experiment [13] is -0.05 (inactive). Also, in experiment [15], the differentiation response is -26% (inactive).
In the case of `OC[C@H]1O[C@@H](n2cnc3c(NC4CCCC4)ncnc32)[C@H](O)[C@@H]1O`, the percent of DMSO control GFP in [1] was 96.8% (inactive). Besides, the GFP response vs DMSO was 98.9% (inactive) in [2] and 99.4% (inactive) in experiment [4]. Further, the percent response of DMSO control in [3] was 98.8% (inactive). Further, in [5], the GFP response, % of DMSO is 98.4% (inactive). The double positive events in experiment [6] was determined as 52.6%. Further, the vesicle binding response in experiment [6] is 139% (inactive). Also, the inhibition is 6.29% (inactive) in [7], 7.18% (inactive) in [10] and 2% (inactive) in experiment [14]. Besides, in experiment [8], the superoxide response (% of plate) is 102% (inactive). Further, in experiment [9], the aptamer binding inhibition was 4% (inactive). Further, the response in experiment [11] was -1.41% (inactive). For the same compound, the binding (% of control) in experiment [12] is 104% (inactive). Besides, in [13], the efflux inhibition (fraction of control) was 0.18 (inactive). For the same compound, the differentiation response in experiment [15] was -8.27% (inactive).
Regarding `CCN(CC)C(=O)c1ccc(O)c(OC)c1`, in experiment [1], the percent of DMSO control GFP is 94.2% (inactive). In addition, the GFP response vs DMSO in [2] and in experiment [4] was 102% (inactive) each time. The percent response of DMSO control in experiment [3] was 98.8% (inactive). Further, the GFP response, % of DMSO in experiment [5] is 102% (inactive). The compound further displayed a double positive events in [6] of 53.9%. The vesicle binding response in [6] was 118% (inactive). The inhibition in experiment [7] is 25.9% (inactive); in experiment [10], -2.62% (inactive); in experiment [14], 15% (inactive). In addition, the superoxide response (% of plate) in [8] is 89% (inactive). In experiment [9], the aptamer binding inhibition is 0% (inactive). The response in experiment [11] is 0.77% (inactive). Moreover, the binding (% of control) in experiment [12] is 101% (inactive). Also, in experiment [13], the efflux inhibition (fraction of control) was 0.29 (inactive). In addition, in experiment [15], the differentiation response was -9.89% (inactive).
For the compound `COc1ccc2c(c1)C(=O)CC(c1ccccc1F)O2` (stereo not given), the percent of DMSO control GFP in experiment [1] is 95.8% (inactive). In addition, the values for the GFP response vs DMSO in experiment [2] and in experiment [4] were 103% (inactive) and 92.3% (inactive), respectively. Besides, the percent response of DMSO control in [3] is 93.9% (inactive). Further, the GFP response, % of DMSO in [5] was 87% (inactive). The same compound came in with a double positive events in experiment [6] of 62%. Moreover, the vesicle binding response in [6] was 135% (inactive). Moreover, the inhibition in experiment [7] is 10% (inactive); in [10] it was 21.8% (inactive); in experiment [14], -46% (inactive). For the same compound, in [8], the superoxide response (% of plate) was 97% (inactive). For the same compound, in experiment [9], the aptamer binding inhibition was 0% (inactive). Moreover, in [11], the response is -0.49% (inactive). Further, the binding (% of control) in [12] is 94.1% (inactive). In addition, the efflux inhibition (fraction of control) in experiment [13] is 0.44 (active). Moreover, the differentiation response in experiment [15] was -11.5% (inactive).
On to `CO[C@@H]1O[C@@H]2COC(c3ccccc3)O[C@@H]2[C@@H](OC)[C@@H]1O` (stereo not given in full), for which the percent of DMSO control GFP in experiment [1] was 103% (inactive). Also, the GFP response vs DMSO in experiment [2] is 104% (inactive); in experiment [4], 96.4% (inactive). For the same compound, the percent response of DMSO control in experiment [3] was 106% (inactive). Further, in [5], the GFP response, % of DMSO was 99.6% (inactive). In [6], this compound gave a double positive events of 56%. Besides, in experiment [6], the vesicle binding response is 166% (inactive). Also, the figures for the inhibition in experiment [7], in [10] and in experiment [14] were 5.36% (inactive), 15.1% (inactive) and 4% (inactive), respectively. The superoxide response (% of plate) in experiment [8] is 117% (inactive). Besides, in experiment [9], the aptamer binding inhibition was 5% (inactive). The response in experiment [11] was 4.1% (inactive). The binding (% of control) in experiment [12] was 102% (inactive). In experiment [13], the efflux inhibition (fraction of control) was 0.1 (inactive). In addition, the differentiation response in [15] is -9.89% (inactive).
